# Assay results reported in PubChem BioAssay (EPA / NIEHS).
# Records with an inconclusive call do not appear. Calls of active or inactive are those of the source. Rule for the calls: active = hit-call score of the fitted dose curve at least 0.9, where 1 is the maximum; inconclusive = response in the unintended direction; inactive = score below 0.9.
# What was measured:
# [1] = target: mouse Cholecystokinin, CCK2 Receptor (CCKB), Cckbr (gene 12426) (UniProt P56481); assay: NVS_GPCR_mCKKBCentral: NovaScreen (NVS) G Protein-Coupled Receptor Assay for mouse Cholecystokinin, CCK2 Receptor (CCKB) (AID 2283293)
# mouse Cholecystokinin, CCK2 Receptor (CCKB), Cckbr (gene 12426), sequence (P56481 whole entry, looked up): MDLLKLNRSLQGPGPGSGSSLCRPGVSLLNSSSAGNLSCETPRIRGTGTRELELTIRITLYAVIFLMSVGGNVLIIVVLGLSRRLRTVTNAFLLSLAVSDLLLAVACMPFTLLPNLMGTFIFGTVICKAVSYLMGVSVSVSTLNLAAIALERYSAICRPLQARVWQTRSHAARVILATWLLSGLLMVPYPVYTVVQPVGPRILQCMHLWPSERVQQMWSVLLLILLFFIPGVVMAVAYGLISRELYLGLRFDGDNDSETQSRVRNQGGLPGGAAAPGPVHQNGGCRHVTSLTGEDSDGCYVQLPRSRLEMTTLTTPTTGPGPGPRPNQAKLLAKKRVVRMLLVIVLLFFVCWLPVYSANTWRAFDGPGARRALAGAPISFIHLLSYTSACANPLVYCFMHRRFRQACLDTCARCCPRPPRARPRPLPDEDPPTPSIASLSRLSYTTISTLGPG
# Outline: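 Mouse forebrain membrane preparation incubated 2 h with chemical and radioligand; bound radioactivity counted after filtration. Single-concentration duplicate screen at 25 uM, then concentration series to 50 uM max for hits, DMSO as baseline.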
# [2] = target: rat Adrenergic Receptor, Beta (Adrb), Non-selective Binding, Adrb1 (gene 24925) (UniProt P18090); assay: NVS_GPCR_rAdrb_NonSelective: NovaScreen (NVS) G Protein-Coupled Receptor Assay for rat Adrenergic Receptor, Beta (Adrb), Non-selective Binding (AID 2283298)
# rat Adrenergic Receptor, Beta (Adrb), Non-selective Binding, Adrb1 (gene 24925), sequence (P18090 whole entry, looked up): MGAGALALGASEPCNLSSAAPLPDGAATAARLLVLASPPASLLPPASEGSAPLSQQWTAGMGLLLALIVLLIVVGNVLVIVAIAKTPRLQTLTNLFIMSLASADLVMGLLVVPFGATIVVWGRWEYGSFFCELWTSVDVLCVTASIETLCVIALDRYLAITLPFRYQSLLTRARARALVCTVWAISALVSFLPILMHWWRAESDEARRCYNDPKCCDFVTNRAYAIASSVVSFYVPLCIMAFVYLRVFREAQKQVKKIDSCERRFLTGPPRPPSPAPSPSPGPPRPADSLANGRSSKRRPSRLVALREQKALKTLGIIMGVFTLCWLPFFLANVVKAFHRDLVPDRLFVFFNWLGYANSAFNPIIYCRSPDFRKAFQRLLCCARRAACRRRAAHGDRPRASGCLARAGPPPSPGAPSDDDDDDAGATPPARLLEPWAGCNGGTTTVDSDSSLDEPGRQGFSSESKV
# Outline: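 Rat cortical membranes incubated 1 h with beta-adrenergic radioligand and test chemical; bound ligand measured by filtration and scintillation counting. Screen at 25 uM duplicate, then concentration series with 50 uM maximum; loss of signal versus DMSO.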
# [3] = target: rat Neurokinin-1 Receptor (NK1), Tacr1 (gene 24807) (UniProt P14600); assay: NVS_GPCR_rNK1: NovaScreen (NVS) G Protein-Coupled Receptor Assay for rat Neurokinin-1 Receptor (NK1) (AID 2283309)
# rat Neurokinin-1 Receptor (NK1), Tacr1 (gene 24807), sequence (P14600 whole entry, looked up): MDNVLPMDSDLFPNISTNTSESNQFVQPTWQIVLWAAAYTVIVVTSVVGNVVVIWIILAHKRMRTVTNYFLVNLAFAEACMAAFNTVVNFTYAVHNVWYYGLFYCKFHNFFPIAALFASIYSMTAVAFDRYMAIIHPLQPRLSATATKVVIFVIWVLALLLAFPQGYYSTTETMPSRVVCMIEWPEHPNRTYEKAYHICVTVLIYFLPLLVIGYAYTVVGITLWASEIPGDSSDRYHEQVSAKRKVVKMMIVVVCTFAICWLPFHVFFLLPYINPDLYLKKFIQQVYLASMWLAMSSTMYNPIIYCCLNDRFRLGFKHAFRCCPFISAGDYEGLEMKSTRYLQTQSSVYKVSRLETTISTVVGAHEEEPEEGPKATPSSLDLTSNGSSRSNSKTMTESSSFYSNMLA
# Outline: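 Competitive radioligand binding to NK1 in rat submaxillary membranes, 1 h incubation, filtration and scintillation read-out. Compounds first screened at 25 uM in duplicate, then concentration-response for actives; signal loss relative to DMSO.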
# [4] = target: rat Corticotropin Releasing Factor Receptor (CRF), Crhr1 (gene 58959) (UniProt P35353); assay: NVS_GPCR_rCRF: NovaScreen (NVS) G Protein-Coupled Receptor Assay for rat Corticotropin Releasing Factor Receptor (CRF) (AID 2283300)
# Outline: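 Single-concentration (25 uM, duplicate) radioligand binding on rat cortical membrane preparations, counted by scintillation after 2 h. Activity scored as signal loss relative to DMSO negative control.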
# [5] = target: rat Adrenergic Receptor, Alpha 2 (Adra2), Non-selective Binding, Adra2a (gene 25083) (UniProt P22909); assay: NVS_GPCR_rAdra2_NonSelective: NovaScreen (NVS) G Protein-Coupled Receptor Assay for rat Adrenergic Receptor, Alpha 2 (Adra2), Non-selective Binding (AID 2283299)
# rat Adrenergic Receptor, Alpha 2 (Adra2), Non-selective Binding, Adra2a (gene 25083), sequence (P22909 whole entry, looked up): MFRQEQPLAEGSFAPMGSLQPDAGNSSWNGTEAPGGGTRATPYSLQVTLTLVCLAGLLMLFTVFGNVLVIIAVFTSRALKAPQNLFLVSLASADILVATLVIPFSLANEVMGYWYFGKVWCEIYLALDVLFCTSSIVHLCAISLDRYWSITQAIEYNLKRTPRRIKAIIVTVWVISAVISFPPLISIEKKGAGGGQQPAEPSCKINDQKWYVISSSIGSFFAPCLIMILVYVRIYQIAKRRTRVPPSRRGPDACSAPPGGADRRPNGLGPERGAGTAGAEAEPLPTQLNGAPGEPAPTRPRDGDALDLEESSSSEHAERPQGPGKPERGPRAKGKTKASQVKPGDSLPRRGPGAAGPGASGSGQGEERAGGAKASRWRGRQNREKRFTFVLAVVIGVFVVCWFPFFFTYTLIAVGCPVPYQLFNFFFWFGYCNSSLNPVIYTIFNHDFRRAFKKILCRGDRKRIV
# Outline: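 Filter-based scintillation counting of radioligand binding to rat cortical membrane receptors, measured 1.25 hours post-dosing; loss of signal versus DMSO indicates displacement. Initial single-concentration duplicate at 25 uM, then concentration series.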
# [6] = target: rat Neurotensin Receptor (NTS), Ntsr1 (gene 366274) (UniProt P20789); assay: NVS_GPCR_rNTS: NovaScreen (NVS) G Protein-Coupled Receptor Assay for rat Neurotensin Receptor (NTS) (AID 2283308)
# rat Neurotensin Receptor (NTS), Ntsr1 (gene 366274), sequence (P20789 whole entry, looked up): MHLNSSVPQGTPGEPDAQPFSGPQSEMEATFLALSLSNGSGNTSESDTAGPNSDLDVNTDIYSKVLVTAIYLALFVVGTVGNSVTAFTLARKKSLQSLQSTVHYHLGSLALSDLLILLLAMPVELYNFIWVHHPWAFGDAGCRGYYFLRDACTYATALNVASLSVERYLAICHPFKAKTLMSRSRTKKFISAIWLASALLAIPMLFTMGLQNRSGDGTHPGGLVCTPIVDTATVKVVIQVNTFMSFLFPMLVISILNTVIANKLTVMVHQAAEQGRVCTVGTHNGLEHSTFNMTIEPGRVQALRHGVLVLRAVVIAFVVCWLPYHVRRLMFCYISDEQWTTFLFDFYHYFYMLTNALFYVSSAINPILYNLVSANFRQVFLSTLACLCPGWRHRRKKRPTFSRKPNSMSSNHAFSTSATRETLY
# Outline: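 Single-point duplicates at 25 uM, then concentration series to 50 uM max for hits, measured radioligand displacement on rat forebrain membrane preparations. Bound label counted by filtration scintillation at 1 h; signal loss relative to DMSO fitted.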
# [7] = target: rat Histamine Receptor (H3), Hrh3 (gene 85268) (UniProt Q9QYN8); assay: NVS_GPCR_rH3: NovaScreen (NVS) G Protein-Coupled Receptor Assay for rat Histamine Receptor (H3) (AID 2283303)
# rat Histamine Receptor (H3), Hrh3 (gene 85268), sequence (Q9QYN8 whole entry, looked up): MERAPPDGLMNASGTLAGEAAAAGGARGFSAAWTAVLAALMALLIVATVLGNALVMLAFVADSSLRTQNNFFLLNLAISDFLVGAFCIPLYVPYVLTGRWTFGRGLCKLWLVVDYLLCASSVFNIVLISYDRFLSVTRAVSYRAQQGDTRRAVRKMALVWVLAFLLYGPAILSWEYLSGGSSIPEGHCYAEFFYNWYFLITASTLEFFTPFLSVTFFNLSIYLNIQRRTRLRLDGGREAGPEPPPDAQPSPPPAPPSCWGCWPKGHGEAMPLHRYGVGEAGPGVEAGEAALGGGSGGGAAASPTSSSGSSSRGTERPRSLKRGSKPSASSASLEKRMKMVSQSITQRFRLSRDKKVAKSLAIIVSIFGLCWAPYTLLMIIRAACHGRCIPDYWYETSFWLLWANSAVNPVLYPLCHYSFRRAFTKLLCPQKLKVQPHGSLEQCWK
# Outline: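 Filter-binding radioligand competition on rat forebrain membranes, 1 h incubation; compounds screened at 25 µM in duplicate and followed in concentration series to 50 µM, loss of bound signal vs DMSO.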
# [8] = target: rat Somatostatin Receptor (SST), Sstr1 (gene 25033) (UniProt P28646); assay: NVS_GPCR_rSST: NovaScreen (NVS) G Protein-Coupled Receptor Assay for rat Somatostatin Receptor (SST) (AID 2283314)
# Outline: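 Single-concentration duplicate screen (25 uM), then concentration-response up to 50 uM for chemicals passing a threshold such as 30% inhibition. Membranes came from rat forebrain. Binding was measured 1 h post-dose by filter radiodetection and scintillation, relative to DMSO.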
# [9] = target: rat Vasopressin 1 Receptor (V1), Avpr1a (gene 25107) (UniProt P30560); assay: NVS_GPCR_rV1: NovaScreen (NVS) G Protein-Coupled Receptor Assay for rat Vasopressin 1 Receptor (V1) (AID 2283316)
# rat Vasopressin 1 Receptor (V1), Avpr1a (gene 25107), sequence (P30560 whole entry, looked up): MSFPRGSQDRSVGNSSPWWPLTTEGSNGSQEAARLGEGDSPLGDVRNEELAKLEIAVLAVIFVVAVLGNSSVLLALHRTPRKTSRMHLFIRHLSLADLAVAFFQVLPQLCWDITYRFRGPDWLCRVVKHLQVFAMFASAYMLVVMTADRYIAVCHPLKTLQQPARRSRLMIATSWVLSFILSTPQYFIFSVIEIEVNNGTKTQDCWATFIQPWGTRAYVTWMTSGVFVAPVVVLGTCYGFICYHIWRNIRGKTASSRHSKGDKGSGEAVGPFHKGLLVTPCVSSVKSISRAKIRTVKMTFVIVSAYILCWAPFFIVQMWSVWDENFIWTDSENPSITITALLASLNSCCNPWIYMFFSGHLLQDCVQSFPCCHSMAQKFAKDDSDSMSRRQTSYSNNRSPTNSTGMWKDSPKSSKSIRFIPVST
# Outline: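 Concentration-response up to 50 uM for chemicals passing a threshold such as 30% inhibition in an initial duplicate 25 uM screen. Displacement of radioligand from rat liver membranes measured after 1.5 h by filtration and scintillation.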
# [10] = target: human Neonicotinoid receptor (NNR), CHRNA2 (gene 1135) (UniProt Q15822); assay: NVS_LGIC_hNNR_NBungSens: NovaScreen (NVS) Ligand-Gated Ion Channel Assay for human Neonicotinoid receptor (NNR) (AID 2283313)
# human Neonicotinoid receptor (NNR), CHRNA2 (gene 1135), sequence (Q15822 whole entry, looked up): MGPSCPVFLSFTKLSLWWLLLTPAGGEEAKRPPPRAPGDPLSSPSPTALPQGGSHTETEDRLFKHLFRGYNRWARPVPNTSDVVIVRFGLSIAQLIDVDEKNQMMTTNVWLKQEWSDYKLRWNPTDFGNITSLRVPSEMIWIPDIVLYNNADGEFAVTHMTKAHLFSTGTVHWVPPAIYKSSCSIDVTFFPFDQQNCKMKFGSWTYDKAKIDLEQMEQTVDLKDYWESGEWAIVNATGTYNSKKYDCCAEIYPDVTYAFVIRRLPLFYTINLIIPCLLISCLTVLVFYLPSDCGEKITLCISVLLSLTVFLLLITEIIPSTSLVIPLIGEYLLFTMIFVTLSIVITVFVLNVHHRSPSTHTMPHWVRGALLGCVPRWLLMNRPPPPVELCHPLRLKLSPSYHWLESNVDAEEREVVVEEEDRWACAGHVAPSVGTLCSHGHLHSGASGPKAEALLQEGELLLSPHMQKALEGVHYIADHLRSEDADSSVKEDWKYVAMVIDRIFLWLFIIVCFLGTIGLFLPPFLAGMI
# Outline: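 Compounds first screened in duplicate at 25 uM, then actives re-tested in single-replicate dose series up to 50 uM. Binding measured as displacement of specific radioligand from neuroblastoma membrane receptors after 2 h, scintillation read on filters.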
# [11] = target: rat Neonicotinoid receptor (NNR), Chrna7 (gene 25302) (UniProt Q05941); assay: NVS_LGIC_rNNR_BungSens: NovaScreen (NVS) Ligand-Gated Ion Channel Assay for rat Neonicotinoid receptor (NNR) (AID 2283315)
# rat Neonicotinoid receptor (NNR), Chrna7 (gene 25302), sequence (Q05941 whole entry, looked up): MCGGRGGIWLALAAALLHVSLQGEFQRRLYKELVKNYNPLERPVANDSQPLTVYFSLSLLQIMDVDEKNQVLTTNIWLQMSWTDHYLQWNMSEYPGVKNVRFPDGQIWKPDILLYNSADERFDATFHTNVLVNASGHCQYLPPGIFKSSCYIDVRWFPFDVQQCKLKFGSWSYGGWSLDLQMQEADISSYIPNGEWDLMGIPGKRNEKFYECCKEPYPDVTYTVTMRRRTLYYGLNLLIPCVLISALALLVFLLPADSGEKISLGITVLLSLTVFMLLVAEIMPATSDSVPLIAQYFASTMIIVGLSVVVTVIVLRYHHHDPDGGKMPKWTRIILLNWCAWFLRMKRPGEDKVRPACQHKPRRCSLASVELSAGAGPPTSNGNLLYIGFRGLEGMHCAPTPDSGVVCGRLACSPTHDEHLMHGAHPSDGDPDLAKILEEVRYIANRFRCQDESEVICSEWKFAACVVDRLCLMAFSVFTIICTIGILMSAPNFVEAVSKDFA
# Outline: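 Rat cortical membrane preparation incubated 2.5 h with tritiated or iodinated radioligand and test chemical. Bound radioactivity was filtered and counted by scintillation, and displacement was analysed against DMSO.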
# [12] = target: rat Neurokinin-3 Receptor (NK3), Tacr3 (gene 24808) (UniProt P16177); assay: NVS_GPCR_rNK3: NovaScreen (NVS) G Protein-Coupled Receptor Assay for rat Neurokinin-3 Receptor (NK3) (AID 2283310)
# rat Neurokinin-3 Receptor (NK3), Tacr3 (gene 24808), sequence (P16177 whole entry, looked up): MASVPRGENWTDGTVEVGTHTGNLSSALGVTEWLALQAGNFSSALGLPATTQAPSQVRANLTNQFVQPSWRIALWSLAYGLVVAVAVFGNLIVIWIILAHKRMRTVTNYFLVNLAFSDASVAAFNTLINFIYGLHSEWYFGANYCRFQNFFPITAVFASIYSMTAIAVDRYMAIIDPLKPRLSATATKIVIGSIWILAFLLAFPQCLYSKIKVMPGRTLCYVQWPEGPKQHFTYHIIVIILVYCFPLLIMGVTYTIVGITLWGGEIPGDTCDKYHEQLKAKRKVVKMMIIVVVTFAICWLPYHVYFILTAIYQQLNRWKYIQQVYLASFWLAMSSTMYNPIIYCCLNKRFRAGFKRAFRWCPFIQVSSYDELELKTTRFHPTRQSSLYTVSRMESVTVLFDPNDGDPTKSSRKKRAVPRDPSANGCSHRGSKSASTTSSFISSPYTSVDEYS
# Outline: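 Filter-based radioligand displacement on rat cortex membrane preparations, read by scintillation 2 h post-dose. Chemicals first tested in duplicate at 25 uM; actives followed up in concentration series with a 50 uM maximum.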
# [13] = target: rat Opioid Receptor, Non-selective Sodium (Na+) Binding, Oprm1 (gene 25601) (UniProt P33535); assay: NVS_GPCR_rOpiate_NonSelectiveNa: NovaScreen (NVS) G Protein-Coupled Receptor Assay for rat Opioid Receptor, Non-selective Sodium (Na+) Binding (AID 2283311)
# Outline: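 Filtration radioligand binding on rat forebrain membrane preparations, read 1.5 h after dosing. Single-concentration 25 µM primary screen in duplicate, followed by singleton concentration series to 50 µM max for actives; DMSO baseline.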
# [14] = target: guinea pig Serotonin, 5-Hydroxytryptamine Receptor 4 (5HT4), HTR4 (gene 100135548) (UniProt O70528); assay: NVS_GPCR_g5HT4: NovaScreen (NVS) G Protein-Coupled Receptor Assay for guinea pig Serotonin, 5-Hydroxytryptamine Receptor 4 (5HT4) (AID 2283294)
# guinea pig Serotonin, 5-Hydroxytryptamine Receptor 4 (5HT4), HTR4 (gene 100135548), sequence (O70528 whole entry, looked up): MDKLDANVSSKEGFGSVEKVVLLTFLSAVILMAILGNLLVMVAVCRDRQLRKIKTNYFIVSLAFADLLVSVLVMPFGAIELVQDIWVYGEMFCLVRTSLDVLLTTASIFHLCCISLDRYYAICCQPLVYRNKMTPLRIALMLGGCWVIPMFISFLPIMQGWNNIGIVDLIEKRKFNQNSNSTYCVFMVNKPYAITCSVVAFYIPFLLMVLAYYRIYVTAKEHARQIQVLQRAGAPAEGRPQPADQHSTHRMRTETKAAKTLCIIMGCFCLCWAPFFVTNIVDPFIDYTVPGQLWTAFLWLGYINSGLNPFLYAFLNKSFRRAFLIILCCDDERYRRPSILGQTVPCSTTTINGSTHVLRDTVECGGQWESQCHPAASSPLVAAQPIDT
# Outline: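 Compounds first screened in duplicate at 25 uM, actives followed up in concentration series. Binding measured as displacement of specific radioligand from guinea pig striatal membranes, 1 h, filter-based scintillation read-out versus DMSO baseline.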
# [15] = target: rat Serotonin, 5-Hydroxytryptamine Receptor (5HT), Non-Selective Binding, Htr1a (gene 24473) (UniProt P19327); assay: NVS_GPCR_r5HT_NonSelective: NovaScreen (NVS) G Protein-Coupled Receptor Assay for rat Serotonin, 5-Hydroxytryptamine Receptor (5HT), Non-Selective Binding (AID 2283295)
# Outline: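 Rat cortex membrane preparation incubated 1 h with radioligand and test chemical; bound radioactivity counted after filtration. Screening began in duplicate at 25 uM with concentration-series follow-up; fitting relative to DMSO.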
# [16] = target: Adra2b (gene 24174) (UniProt P19328); assay: NVS_GPCR_rmAdra2B: NovaScreen (NVS) G Protein-Coupled Receptor Assay for hybird cells Adrenergic, Alpha 2B Receptor (Adra2B) (AID 2283306)
# Outline: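 Compounds screened first at 25 uM in duplicate, with actives followed up in concentration-response; specific radioligand displacement from hybrid neuroglioma/blastoma cell membrane preparations measured by filter scintillation counting after 1 h, normalized to DMSO.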
structure (smiles),measurement,setting,value
FC(F)C(F)(F)OCC(Cn1cncn1)c1ccc(Cl)cc1Cl (stereo unspecified),AC50,[1],10.3 µM (active)
same,outcome,[2],inactive
same,outcome,[3],inactive
Nc1c(Cl)cc([N+](=O)[O-])cc1Cl,outcome,[4],inactive
CCOP(=S)(Oc1cnc(C(C)(C)C)nc1)OC(C)C (stereo unspecified),outcome,[5],inactive
CCCCSP(=O)(SCCCC)SCCCC,outcome,[1],inactive
same,outcome,[6],inactive
N#CSCSC#N,AC50,[7],9.77 µM (active)
same,outcome,[8],inactive
same,AC50,[9],2.01 µM (active)
CC(=NC#N)N(C)Cc1ccc(Cl)nc1,AC50,[10],4.61 µM (active)
same,AC50,[11],8.03 µM (active)
CCOP(=O)(NC(C)C)Oc1ccc(SC)c(C)c1 (stereo unspecified),outcome,[12],inactive
CCCSP(=O)(OCC)SCCC,outcome,[13],inactive
CNC(=O)ON=C(C)SC,AC50,[3],44.1 µM (active)
C[N+]1(C)CCCCC1,AC50,[10],11.2 µM (active)
same,AC50,[11],6.52 µM (active)
CCC(=O)Nc1ccc(Cl)c(Cl)c1,AC50,[14],9.91 µM (active)
same,AC50,[15],34.6 µM (active)
same,outcome,[16],inactive
COP(=O)(OC)OC(Br)C(Cl)(Cl)Br (stereo unspecified),AC50,[7],5.79 µM (active)
